Screening data: PubChem BioAssay, National Center for Advancing Translational Sciences (NCATS)
Rows were chosen to be rich in hits. Some 2.4% of all compounds tested hit in one or more screens of this group.
Prx2 Sm inh: blocks S. mansoni peroxiredoxin 2 enzymatic activity; S. mansoni Prx2 activity coupled to TGR/GSH (TGR is thioredoxin glutathione reductase), NADPH fluorescence loss, qHTS; 65,000 tested, 0.07% active; AID 448; Potency, µM
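Enzyme mix: 100 uM NADPH, 25 nM TGR, 700 uM GSH, 50 nM Prx2 in 100 mM phosphate pH 7.4, 10 mM EDTA, 0.01% Tween-20. 15 min RT with compound; NADPH/GSH added, H2O2 starts reaction; NADPH fluorescence read 8 min.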
Anthrax LT inh: anthrax lethal toxin internalization inhibition; Cells, anthrax lethal toxin internalization, FRET ratio (460/530); Potency, µM (top dose mostly 40 µM), inactives show top-dose activity change, negative = inhibition, usual class: inhibitors; 70,000 tested, 0.67% active; AID 912; further: on the % scale 0 is the no-effect control and ±100 the full control effect; nearly all actives have a fitted effect of over 50% in size
AmpC det inh: blocks E. coli AmpC beta-lactamase in presence of detergent; P00811; purified AmpC, nitrocefin hydrolysis with detergent; Potency, µM (highest dose often 28.7 µM), for the others: at the highest dose activity change, negative = inhibition; 71,000 tested, 0.09% active; active means well fitted curve in the direction sought with a large enough effect; inconclusive means small, poorly fitted or top-dose-only effect; further: on the % scale 0 is the no-effect control and ±100 the full control effect
Target sequence (P00811 whole entry, looked up): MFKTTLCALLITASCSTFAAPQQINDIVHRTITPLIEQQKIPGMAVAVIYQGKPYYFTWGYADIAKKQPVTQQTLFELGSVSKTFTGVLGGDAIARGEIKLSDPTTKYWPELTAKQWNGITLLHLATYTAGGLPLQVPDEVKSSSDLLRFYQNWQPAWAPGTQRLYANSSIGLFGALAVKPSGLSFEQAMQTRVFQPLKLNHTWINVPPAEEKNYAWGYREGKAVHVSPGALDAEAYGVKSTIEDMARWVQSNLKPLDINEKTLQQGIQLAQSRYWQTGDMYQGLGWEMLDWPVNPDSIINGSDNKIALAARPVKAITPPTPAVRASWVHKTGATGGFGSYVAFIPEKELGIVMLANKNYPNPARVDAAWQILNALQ
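E. coli AmpC (5.3 nM) in 20 mM phosphate pH 7.0 with 0.01% Triton X-100, preincubated 15 min RT with compound; nitrocefin (2 uL of 800 uM stock) hydrolysis followed by 480 nm absorbance every 20 s over 4 min.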
AmpC nodet inh: AmpC beta-lactamase inhibition, detergent-free assay. Potency, µM (series often up to 28.7 µM), without a hit: at the top dose activity change, negative = inhibition. 71,000 tested, 1.8% active. P00811. AmpC nitrocefin hydrolysis, absorbance 480 nm, no detergent. AID 585; further: % of control where 0% means no effect
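Enzyme, pH 7.0 phosphate. Compound titrations were pre-incubated with AmpC for 15 min at room temperature before nitrocefin (stock 800 uM) addition; product formation was recorded at 480 nm every 20 s for 4 min.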
Numbers without * were called inactive; [ ] = remark or other dose. Unless noted, the call rests on the fitted dose curve. Potency means the concentration at half of the fitted maximal effect.

What do the screens show for `Oc1c(Cl)cc(C(c2cc(Cl)c(O)c(Cl)c2)C(c2cc(Cl)c(O)c(Cl)c2)c2cc(Cl)c(O)c(Cl)c2)cc1Cl`?
Prx2 Sm inh: >57; Anthrax LT inh: -8%[8 µM]; AmpC det inh: -3%[5.75 µM]; AmpC nodet inh: -26%[5.75 µM]

How did CC1CCC(C(C)C)C(OC(=O)COC(=O)c2ccc(=O)[nH]c2)C1 (stereo not drawn) do in these assays?
Prx2 Sm inh: >57; Anthrax LT inh: 13µM*; AmpC det inh: -8%; AmpC nodet inh: 54%

How did Cn1cccc1C(=O)NC(=O)COC(=O)c1ccccc1Sc1ccccc1C#N do in these assays?
Prx2 Sm inh: >57; Anthrax LT inh: inconclusive; AmpC det inh: 0%; AmpC nodet inh: 4µM*

Results for C[C@H](CCC(=O)O)[C@H]1CC[C@@H]2[C@@H]3CC[C@H]4C[C@@H](O)CC[C@@]4(C)[C@@H]3C[C@H](O)[C@@]21C ?
Prx2 Sm inh: >57; Anthrax LT inh: -10%[8 µM]; AmpC det inh: -3%[5.75 µM]; AmpC nodet inh: 24%[5.75 µM]

Results for Cc1ccc2c(c1)-c1c(cnn1CC(=O)O)CO2 ?
Prx2 Sm inh: >57; Anthrax LT inh: 8%; AmpC det inh: -1%; AmpC nodet inh: -13%

How did COc1ccc(C(=O)Oc2ccc3c(c2)OCO3)cc1OC do in these assays?
Anthrax LT inh: 7.9µM*; AmpC det inh: 9%; AmpC nodet inh: 33%

What do the screens show for `CCN(CC)CCCNC(=O)c1cc2c(=O)n(C)c3ccccc3c2n1C`?
Anthrax LT inh: 10µM*; AmpC det inh: 9%; AmpC nodet inh: inconclusive

What do the screens show for `CCCOc1nc2c(c(=O)n(C)c(=O)n2C)n1CCC`?
Prx2 Sm inh: >57; Anthrax LT inh: -3%; AmpC det inh: 22%; AmpC nodet inh: 11%

Results for CN(C)c1ccc(C(=O)OCC(=O)c2cccs2)cc1 ?
Prx2 Sm inh: >57; Anthrax LT inh: -14%; AmpC det inh: 10%; AmpC nodet inh: -2%

How did Cc1ccc(-n2ncc3c(=O)[nH]c(SCC(=O)N4CCOCC4)nc32)cc1 do in these assays?
Prx2 Sm inh: >57; Anthrax LT inh: -14%; AmpC det inh: 0%; AmpC nodet inh: 2%

What do the screens show for `NCCNC(=S)S`?
Prx2 Sm inh: >57; Anthrax LT inh: inconclusive; AmpC det inh: -4%[5.75 µM]; AmpC nodet inh: -4%[5.75 µM]

Results for COc1ccc(NC(=O)NCCN2C(=O)C3C4C=CC(C4)C3C2=O)cc1 (stereo not drawn) ?
Prx2 Sm inh: >57; Anthrax LT inh: 9%; AmpC det inh: 12%; AmpC nodet inh: 2.5µM*[single pt active]

What do the screens show for `C1CCOC1`?
AmpC det inh: 8%; AmpC nodet inh: -3%

Results for O=S(=O)(c1ccccc1)N1CCC2(CCCN(c3ccccc3)C2)CC1 ?
Prx2 Sm inh: >57; Anthrax LT inh: inconclusive; AmpC det inh: 1%; AmpC nodet inh: 4%

How did O=C(NC1CCCC1)c1ccc(CS(=O)(=O)c2ccc(Br)cc2)o1 do in these assays?
Prx2 Sm inh: >57; Anthrax LT inh: -26%; AmpC det inh: 8%; AmpC nodet inh: 4µM*[single pt active]

What do the screens show for `COc1cccc(-c2nc(NCc3ccccc3)c3ccccc3n2)c1`?
Prx2 Sm inh: >57; Anthrax LT inh: -33%; AmpC det inh: 8%; AmpC nodet inh: -5%

How did O=S(=O)(c1ccccc1)N1CCC2(CCCN(c3ccncc3)C2)CC1 do in these assays?
Prx2 Sm inh: >57; Anthrax LT inh: 1µM*; AmpC det inh: -4%; AmpC nodet inh: 21%

Results for Clc1ccc(-c2noc(CN3CCCCC3)n2)cc1 ?
Prx2 Sm inh: >57; Anthrax LT inh: 4%[8 µM]; AmpC det inh: -5%[5.75 µM]; AmpC nodet inh: 4%[5.75 µM]

Results for O=C(COC(=O)c1cc(-c2ccco2)nc2ccccc12)NCc1ccc2c(c1)OCO2 ?
Prx2 Sm inh: >57; Anthrax LT inh: inconclusive; AmpC det inh: -12%; AmpC nodet inh: 13µM*

Results for Nc1c(S(=O)(=O)O)cc(Nc2cccc(S(N)(=O)=O)c2)c2c1C(=O)c1ccccc1C2=O ?
Prx2 Sm inh: >57; Anthrax LT inh: inconclusive; AmpC det inh: -11%[5.75 µM]; AmpC nodet inh: -6%[5.75 µM]

How did CC(C)C1=CC2=CC[C@H]3[C@@](C)(CCC[C@]3(C)C(=O)O)[C@@H]2CC1 do in these assays?
Prx2 Sm inh: >57; Anthrax LT inh: inconclusive; AmpC det inh: -1%; AmpC nodet inh: -8%

How did CC1CCCCN1CCNC(=O)c1cc2c(-c3ccccc3F)nn(C)c2s1 (stereo not drawn) do in these assays?
Prx2 Sm inh: >57; Anthrax LT inh: 7.9µM*; AmpC det inh: 10%; AmpC nodet inh: 4µM*[single pt active]

What do the screens show for `Cc1oc(C)c2c(=O)ccc3c(c12)OC(N)=C(C#N)C3c1ccccc1` (stereo not drawn)?
Prx2 Sm inh: >57; Anthrax LT inh: -24%; AmpC det inh: -4%; AmpC nodet inh: -17%

What do the screens show for `Cc1noc(NS(=O)(=O)c2ccc(NC(=O)COc3ccc(Cl)cc3Cl)cc2)c1C`?
Anthrax LT inh: inconclusive; AmpC det inh: 12%; AmpC nodet inh: 6.3µM*

What do the screens show for `CCn1c2ccccc2c2cc(NC(=O)CSc3nnnn3-c3ccccc3)ccc21`?
Prx2 Sm inh: >57; AmpC det inh: 1%; AmpC nodet inh: 10µM*

What do the screens show for `C[C@H](CC(C#N)(c1ccccc1)c1ccccc1)N1CCCCC1`?
Prx2 Sm inh: >57; Anthrax LT inh: -13%[8 µM]; AmpC det inh: -1%[5.75 µM]; AmpC nodet inh: 18%[5.75 µM]

What do the screens show for `Cc1nc2ccccc2c2oc(C(=O)NCCN3CCN(C)CC3)cc12`?
Prx2 Sm inh: >57; Anthrax LT inh: inconclusive; AmpC det inh: 6%; AmpC nodet inh: -16%

What do the screens show for `COc1ccc(-c2nc(CS(=O)CC(=O)NCc3ccco3)c(C)o2)cc1OC` (stereo not drawn)?
Prx2 Sm inh: >57; Anthrax LT inh: -2%; AmpC det inh: 12%; AmpC nodet inh: 4µM*[single pt active]

How did O=C(NC1CCN(Cc2ccccc2)CC1)C1COc2ccccc2O1 (stereo not drawn) do in these assays?
Prx2 Sm inh: >57; Anthrax LT inh: -4%; AmpC det inh: -3%; AmpC nodet inh: -2%

How did CCCCNC(=O)CS(=O)Cc1nc(-c2cccc(C)c2)oc1C (stereo not drawn) do in these assays?
Prx2 Sm inh: >57; Anthrax LT inh: -8%; AmpC det inh: 10%; AmpC nodet inh: 4µM*[single pt active]

How did Cc1cn([C@H]2C=C[C@H](CO)O2)c(=O)[nH]c1=O do in these assays?
Prx2 Sm inh: >57; Anthrax LT inh: 5%; AmpC det inh: -3%; AmpC nodet inh: -1%

What do the screens show for `Cc1ccc2c(c1)NC(=O)C(CC(=O)NCc1ccc(F)cc1)O2` (stereo not drawn)?
Prx2 Sm inh: >57; Anthrax LT inh: -6%; AmpC det inh: 10%; AmpC nodet inh: inconclusive

How did CCOC(=O)N1CCN(C(=O)CS(=O)Cc2nc(-c3ccc(C)cc3)oc2C)CC1 (stereo not drawn) do in these assays?
Prx2 Sm inh: >57; Anthrax LT inh: -16%; AmpC det inh: 12%; AmpC nodet inh: 109%

Results for CCC(C)[C@@H](C(=O)Nc1ccc(OC)c(OC)c1)N1Cc2ccccc2C1=O (stereo partly drawn) ?
Prx2 Sm inh: >57; Anthrax LT inh: 9%; AmpC det inh: 13%; AmpC nodet inh: 4µM*[single pt active]
